Compound activity: PubChem BioAssay, National Center for Advancing Translational Sciences (NCATS)
In the library only some 3.6% were active in any assay of this set; here they are far more common.
Tau filament bind: qHTS Assay for Tau Filament Binding; Microtubule-associated protein tau (Homo sapiens), P10636; recombinant tau filaments, thioflavin S fluorescence, 15 h; filaments grown with octadecylsulfate alongside compound; Potency, µM (highest dose often 57.1 µM), without a hit: at the top dose activity change, negative = inhibition; actives 2% (n = 71,000);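 further: on the % scale 0 is the no-effect control and ±100 the full control effect; actives lower thioflavin S fluorescence by blocking filaments or displacing dye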
Target sequence (P10636 whole entry, looked up): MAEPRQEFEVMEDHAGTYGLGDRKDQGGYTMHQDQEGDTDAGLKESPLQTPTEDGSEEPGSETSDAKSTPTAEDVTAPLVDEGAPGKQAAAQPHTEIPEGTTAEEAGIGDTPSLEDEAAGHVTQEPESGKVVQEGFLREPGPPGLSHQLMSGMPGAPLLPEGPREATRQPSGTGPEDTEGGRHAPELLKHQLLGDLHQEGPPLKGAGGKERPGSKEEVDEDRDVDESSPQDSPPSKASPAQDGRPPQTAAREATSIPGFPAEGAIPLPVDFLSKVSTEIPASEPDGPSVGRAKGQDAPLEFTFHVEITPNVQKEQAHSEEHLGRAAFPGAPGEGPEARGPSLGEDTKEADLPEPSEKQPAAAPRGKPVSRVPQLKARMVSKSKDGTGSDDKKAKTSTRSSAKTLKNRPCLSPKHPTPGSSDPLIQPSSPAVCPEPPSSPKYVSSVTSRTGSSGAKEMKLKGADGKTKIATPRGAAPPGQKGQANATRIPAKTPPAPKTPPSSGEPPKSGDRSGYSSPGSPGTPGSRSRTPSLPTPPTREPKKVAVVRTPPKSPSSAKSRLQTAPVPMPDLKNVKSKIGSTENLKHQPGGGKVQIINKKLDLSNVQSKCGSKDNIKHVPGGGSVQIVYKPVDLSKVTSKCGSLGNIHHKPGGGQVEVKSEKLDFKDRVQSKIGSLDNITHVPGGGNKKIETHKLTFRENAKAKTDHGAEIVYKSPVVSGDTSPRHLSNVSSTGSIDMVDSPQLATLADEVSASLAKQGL
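Recombinant tau protein (human, 1 uM final) plus 30 uM ODS in HEPES pH 7.4 with NaCl, DTT and thioflavine S. Compound present from the start; fluorescence at 510 nm after 15 h, 37 C.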
IkB sig inh: IkB Signaling; actives 0.04% (n = 110,000); ABC-DLBCL IkBa-CBG/CBR dual luciferase ratio, 4 h; response scale: scaled: untreated 0%, proteasome inhibitor 100%; Potency, µM (top dose mostly 57.1 µM), for inactives: top-dose IkBa stabilization activation; active means well fitted curve in the direction sought with a large enough effect in the signal ratio, not every such curve was filed as active; inconclusive means small, poorly fitted or top-dose-only effect, or a change in a side signal; the % refers to the signal ratio;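 further: the direction sought is a rising ratio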
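Curves were fitted separately to fusion (green), unfused (red) and ratio luminescence, then classed by r2, magnitude and activity. Cells: OCI-Ly3, 4 h compound plus doxycycline at 37C; 10 uM MG-132 defined full response.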
CRE-bla Fsk: Cell signaling CRE-BLA (Fsk stim) | CHO CRE-bla reporter (cAMP response element driving beta-lactamase), forskolin EC10, beta-lactamase ratio | Potency, µM (highest dose often 38.2 µM), for the others: at the highest dose activity change, negative = inhibition, usual class: activators | actives 2.5% (n = 71,000); active means well fitted activation curve with a large enough effect in the signal ratio, with a control signal flat, not every such curve was filed as active; inconclusive means small, poorly fitted or top-dose-only effect, or effect the other way, or a change in a side signal; the % refers to the signal ratio; further: % of control where 0% means no effect
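Reporter-gene assay: CHO cells with beta-lactamase behind cAMP responsive elements, co-treated with compound and EC10 NKH 477 for 3 hours at 37 degrees Celsius. Activity came from the 460/530 nm CCF4 emission ratio.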
ALOX15 inhib: qHTS Assay for Inhibitors of 15-hLO (15-human lipoxygenase); Polyunsaturated fatty acid lipoxygenase ALOX15 (Homo sapiens), P16050; purified 15hLO-1, xylenol orange hydroperoxide absorbance; Potency, µM (series often up to 57.1 µM), inactives show at the highest dose activity change, negative = inhibition, hits mostly inhibitors; actives 1.4% (n = 74,000); AID 887, 2007; further: on the % scale 0 is the no-effect control and ±100 the full control effect; nearly all actives have a fitted effect of over 55% in size
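Hydroperoxide formed from arachidonic acid (50 uM) by purified human 15hLO-1 (40 nM) oxidizes ferrous iron, and the ferric-xylenol orange complex is read at 573 versus 405 nm. Compounds were preincubated 15 min; reaction ran 6 min at room temperature.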
Hsp90 Hop PPI: qHTS Assay for Disrupters of an Hsp90 Co-Chaperone Interaction; actives 0.44% (n = 71,000); Hsp90 C-terminal peptide / TPR2A (Hop) interaction, human; Potency, µM (top dose mostly 57 µM), inactives show at the top dose activity change, negative = inhibition; AID 595, 2007; AlphaScreen TPR2A-His6 binding biotin-Hsp90 C-terminal peptide; active means well fitted curve in either direction with a large enough effect; inconclusive means small, poorly fitted or top-dose-only effect, or another doubt; further: on the % scale 0 is the no-effect control and ±100 the full control effect
Numbers without * were called inactive; ! = not active in a repeat; [ ] = dose if it differs, or a comment. Unless noted, the call rests on the fitted dose curve; in most records, active means well fitted curve in the direction sought with a large enough effect; inconclusive means small, poorly fitted or top-dose-only effect, or another doubt; inactive means no such curve, though single readings can be large; an effect the other way counts as inactive or inconclusive. Potency means the concentration at half of the fitted maximal effect.

What do the screens show for `N[C@H](Cc1ccc(N(CCCl)CCCl)cc1)C(=O)O`?
Tau filament bind: 2%; IkB sig inh: 30%; CRE-bla Fsk: 13%; ALOX15 inhib: -1%; Hsp90 Hop PPI: -18%

Results for CC(=O)C1=C(O)C2C3c4c[nH]c5cccc(c45)CC3C(C)(C)N2C1=O (stereo not drawn) ?
ALOX15 inhib: -14%

How did Cc1cc2c(s1)NC(=O)CN=C2c1cccs1 do in these assays?
Tau filament bind: -1%; IkB sig inh: 1%; CRE-bla Fsk: 0%; ALOX15 inhib: 6%; Hsp90 Hop PPI: 1%

How did COC(=O)[C@]1(C)CC[C@@]2(C)CC[C@@]3(C)C4=CCc5c(cc(O)c(O)c5C)[C@]4(C)CC[C@@]3(C)C2C1 (stereo partly drawn) do in these assays?
ALOX15 inhib: -27%

Results for CC(C)[C@]1(NC(=O)[C@H]2C=C3c4cccc5[nH]cc(c45)C[C@H]3N(C)C2)O[C@@]2(O)[C@H]3CCCN3C(=O)[C@H](Cc3ccccc3)N2C1=O ?
Tau filament bind: 417%; IkB sig inh: -1%[11.4 µM]; CRE-bla Fsk: inconclusive; Hsp90 Hop PPI: -21%

How did CN(C)C(=O)Nc1ccc(Cl)cc1 do in these assays?
Tau filament bind: -1%; IkB sig inh: -1%; CRE-bla Fsk: -2%; ALOX15 inhib: -3%; Hsp90 Hop PPI: 0%

How did O=C(CSc1ccccc1)N1CCC2(CC1)OCCO2 do in these assays?
Tau filament bind: 18%; IkB sig inh: -2%; CRE-bla Fsk: 13µM*; ALOX15 inhib: 8%; Hsp90 Hop PPI: -7%

What do the screens show for `CN1CC[C@]2(C)c3cc(O)ccc3N(C)[C@@H]12`?
Tau filament bind: 32µM*!; IkB sig inh: inconclusive; CRE-bla Fsk: inconclusive; ALOX15 inhib: inconclusive; Hsp90 Hop PPI: -2%

What do the screens show for `CC(=O)[O][Hg][c]1ccccc1`?
Tau filament bind: -4%; IkB sig inh: inconclusive; CRE-bla Fsk: inconclusive; ALOX15 inhib: 0.013µM*; Hsp90 Hop PPI: -2%

Results for COCCOC(=O)c1c(N)n(Cc2ccccc2)c2nc3ccccc3nc12 ?
Tau filament bind: 17%; IkB sig inh: -1%; CRE-bla Fsk: 16µM*; ALOX15 inhib: -13%; Hsp90 Hop PPI: 11%

Results for CCCC[N+]1(C)[C@@H]2CC(OC(=O)[C@@H](CO)c3ccccc3)C[C@H]1[C@H]1O[C@H]12 (stereo partly drawn) ?
Tau filament bind: -4%; IkB sig inh: 5%; CRE-bla Fsk: -2%; ALOX15 inhib: -5%; Hsp90 Hop PPI: -2%

What do the screens show for `CCCCc1ccc2[nH]cc(CCN)c2c1`?
Tau filament bind: 16µM*; IkB sig inh: 3%; CRE-bla Fsk: inconclusive; ALOX15 inhib: -6%; Hsp90 Hop PPI: -4%

Results for COc1ccc2c(c1)CCC1C2CC[C@]2(C)[C@H](NCCCCCCN3C(=O)C=CC3=O)CC[C@@H]12 (stereo partly drawn) ?
Tau filament bind: -10%; IkB sig inh: -4%; CRE-bla Fsk: 0%; ALOX15 inhib: 9%; Hsp90 Hop PPI: -11%

Results for CN(N=O)c1ccc(O)c(O)c1 ?
Tau filament bind: -19%; IkB sig inh: 2%; CRE-bla Fsk: -2%; ALOX15 inhib: 16µM*; Hsp90 Hop PPI: 3.2µM*

What do the screens show for `O=C1C[C@@H]2OCC=C3CN4CC[C@]56c7ccccc7N1[C@H]5[C@@H]2[C@H]3C[C@@H]46`?
Tau filament bind: inconclusive; IkB sig inh: 0%[11.4 µM]; CRE-bla Fsk: inconclusive; Hsp90 Hop PPI: -6%

Results for NCCc1c[nH]c2ccccc12 ?
Tau filament bind: 3%; IkB sig inh: -1%; CRE-bla Fsk: inconclusive; ALOX15 inhib: 0%; Hsp90 Hop PPI: -7%

How did CC[C@H](CO)NC(=O)[C@H]1C=C2c3cccc4[nH]cc(c34)C[C@H]2N(C)C1 do in these assays?
Tau filament bind: 55%; IkB sig inh: 2%[11.4 µM]; CRE-bla Fsk: inconclusive; Hsp90 Hop PPI: 3%

How did COc1ccc(Cn2c(N)c(C(=O)NCc3ccco3)c3nc4ccccc4nc32)cc1 do in these assays?
Tau filament bind: 6.3µM*; IkB sig inh: inconclusive; CRE-bla Fsk: inconclusive; ALOX15 inhib: inconclusive; Hsp90 Hop PPI: -10%

How did O=C(O)[C@@H]1C[C@H]2C[C@@H](CP(=O)(O)O)CC[C@H]2CN1 do in these assays?
Tau filament bind: 32µM*; IkB sig inh: 0%; CRE-bla Fsk: inconclusive; ALOX15 inhib: 1%[25.6 µM]; Hsp90 Hop PPI: 4%

How did COc1ccc2c(c1)[C@]13CCCC[C@@H]1[C@H](C2)N(C)CC3 do in these assays?
Tau filament bind: 1%; IkB sig inh: -5%; CRE-bla Fsk: -9%; ALOX15 inhib: 8%; Hsp90 Hop PPI: -2%

How did CCCN1CCO[C@@H]2c3cc(O)ccc3OC[C@@H]21 do in these assays?
Tau filament bind: 40µM*; IkB sig inh: 0%; CRE-bla Fsk: 8%; ALOX15 inhib: inconclusive; Hsp90 Hop PPI: 0%

How did O=C(O)c1ccccc1-c1c2cc(Br)c(=O)cc-2oc2[c]([Hg])c(O)c(Br)cc12 do in these assays?
Tau filament bind: inactive; IkB sig inh: 5%[25.6 µM]; CRE-bla Fsk: -17%[17.1 µM]; ALOX15 inhib: 0.25µM*; Hsp90 Hop PPI: -8%[26 µM]

How did CC[C@@]1(O)C(=O)OCc2c1cc1n(c2=O)Cc2cc3ccccc3nc2-1 do in these assays?
Tau filament bind: inconclusive; IkB sig inh: inconclusive; CRE-bla Fsk: inconclusive; ALOX15 inhib: 1%[25.6 µM]; Hsp90 Hop PPI: -1%

What do the screens show for `O=C(O)Cc1cccnc1C(=O)O`?
Tau filament bind: inconclusive; IkB sig inh: 0%; CRE-bla Fsk: inconclusive; ALOX15 inhib: -22%[25.6 µM]; Hsp90 Hop PPI: 7.9µM*

What do the screens show for `NCC(CC(=O)O)c1ccc(Cl)cc1` (stereo not drawn)?
Tau filament bind: -2%; IkB sig inh: 2%; CRE-bla Fsk: -3%; ALOX15 inhib: 14%; Hsp90 Hop PPI: 0%

How did O=[As](O)(O)c1ccc(N=Nc2ccc(O)cc2)cc1 do in these assays?
Tau filament bind: 3.2µM*; IkB sig inh: -1%[11.4 µM]; CRE-bla Fsk: 0%[7.6 µM]; ALOX15 inhib: -3%[11.4 µM]; Hsp90 Hop PPI: -7%[11 µM]

What do the screens show for `Cn1cc(C(=O)N2CCC3(CC2)OCCO3)c2c3ccccc3n(C)c2c1=O`?
Tau filament bind: 7%; IkB sig inh: 0%; CRE-bla Fsk: inconclusive; ALOX15 inhib: 3%; Hsp90 Hop PPI: -1%

How did C=CC(C)=O do in these assays?
Tau filament bind: 12%; IkB sig inh: 0%; CRE-bla Fsk: -8%; ALOX15 inhib: -7%; Hsp90 Hop PPI: 5%

What do the screens show for `Cc1c(OCC(F)(F)F)ccnc1CS(=O)c1nc2ccccc2[nH]1` (stereo not drawn)?
Tau filament bind: -1%[25.6 µM]; IkB sig inh: 2%[25.6 µM]; CRE-bla Fsk: inconclusive; ALOX15 inhib: 25µM*!; Hsp90 Hop PPI: -5%[26 µM]

What do the screens show for `c1ccc2c(c1)-c1cccc3cccc-2c13`?
Tau filament bind: -1%; IkB sig inh: 0%; CRE-bla Fsk: inconclusive; ALOX15 inhib: 5%; Hsp90 Hop PPI: 32µM*
